This is an account of results in PubChem BioAssay (NCI).

The panel holds about 83,000 compounds, 20% with a hit somewhere; the sample as a whole holds those more often.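 Step 1: grow cells in 96-well plates. Step 2: add test compound at a single concentration. Step 3: incubate 48 h. Step 4: record percent growth.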 A number with no mark means an inactive call. Active and inactive are the calls of the source. Rule for the calls: active = growth percent below 10; inactive = the rest.

Test systems include RPMI-8226 leukemia; OVCAR-8 ovarian; OVCAR-5 ovarian; SK-OV-3 ovarian; IGROV1 ovarian; OVCAR-3 ovarian; HS 578T breast; NCI/ADR-RES ovarian; T-47D breast; BT-549 breast; MDA-MB-435 melanoma; SW-620 colon; MCF7 breast; HCT-116 colon; HCC-2998 colon; KM12 colon; OVCAR-4 ovarian.
What all share (test): NCI-60 one-dose screen, 48 h (100 = growth as untreated, 0 = no growth, -100 = all killed)
Settings in all cases: 10 µM unless noted

For the compound `CCCc1cccc(CCC)c1O`, the growth in the experiment with RPMI-8226 leukemia is 111%; in the experiment with OVCAR-8 ovarian, 107%; with OVCAR-5 ovarian, 117%; with SK-OV-3 ovarian, 110%; in the experiment with IGROV1 ovarian, 125%; in the experiment on OVCAR-3 ovarian, 117%. The growth with HS 578T breast was 107%; with NCI/ADR-RES ovarian it was 103%; with T-47D breast it was 104%; in the experiment on BT-549 breast, 117%; with MDA-MB-435 melanoma it was 106%; in the experiment with SW-620 colon, 104%. In addition, the growth was 113% in the experiment on MCF7 breast, 115% in the experiment on HCT-116 colon, 100% in the experiment on HCC-2998 colon and 112% with KM12 colon.

As to `COc1ccc(Cn2cc3c(c2-c2ccccc2)CCc2cncnc2-3)cc1`, the growth was 19.6% in the experiment with RPMI-8226 leukemia; 70.5% in the experiment on OVCAR-8 ovarian; 76.7% in the experiment with OVCAR-5 ovarian; 93.1% with OVCAR-4 ovarian; 76.8% in the experiment with SK-OV-3 ovarian; 29.6% in the experiment on OVCAR-3 ovarian. Moreover, the growth was 63.2% in the experiment with HS 578T breast; 12.3% in the experiment with NCI/ADR-RES ovarian; 46.7% with T-47D breast; 0.92% (active) in the experiment on MDA-MB-435 melanoma; 27.5% with SW-620 colon; 39.4% in the experiment with MCF7 breast. For the same compound, the growth in the experiment on HCT-116 colon is 27.2%; in the experiment with HCC-2998 colon, 53.1%; in the experiment with KM12 colon it was 26.6%.

As for `Cc1cc(NC(=O)Nc2cccc3ccccc23)no1`, the growth with RPMI-8226 leukemia was 102%; in the experiment on OVCAR-8 ovarian it was 105%; in the experiment with OVCAR-5 ovarian, 98.9%; in the experiment on OVCAR-4 ovarian it was 103%; in the experiment with SK-OV-3 ovarian, 103%; in the experiment on OVCAR-3 ovarian it was 113%. The growth was 107% with HS 578T breast; 87.6% in the experiment on T-47D breast; 79.9% with BT-549 breast; 101% in the experiment with MDA-MB-435 melanoma; 109% with SW-620 colon; 84% in the experiment with MCF7 breast. In addition, the growth is 95% with HCT-116 colon, 104% in the experiment on HCC-2998 colon and 112% in the experiment with KM12 colon.

For the compound `CCOC(=O)c1c2c(c(C)n1Cc1ccc(OC)cc1)-c1nc(N)ncc1CC2`, the growth with RPMI-8226 leukemia is 119%; with OVCAR-8 ovarian, 115%; in the experiment with OVCAR-5 ovarian, 103%; with OVCAR-4 ovarian it was 112%; in the experiment on SK-OV-3 ovarian, 107%; in the experiment on OVCAR-3 ovarian it was 104%. For the same compound, the growth with HS 578T breast is 111%; with NCI/ADR-RES ovarian, 104%; in the experiment on T-47D breast, 105%; with MDA-MB-435 melanoma, 110%; in the experiment on SW-620 colon, 100%; with MCF7 breast, 106%. Besides, the growth in the experiment on HCT-116 colon is 94.8%; in the experiment on HCC-2998 colon it was 80.3%; in the experiment with KM12 colon, 109%.

For the compound `C[C@]12C[C@H](O)[C@H]3[C@@H](CCC4=CC(=O)CC[C@@]43C)[C@@H]1CC[C@@H]2C(=O)CO`, the growth in the experiment with RPMI-8226 leukemia was 0.491% (active); in the experiment on OVCAR-8 ovarian, 104%; with OVCAR-5 ovarian it was 43.8%; with OVCAR-4 ovarian, 97.7%; in the experiment on SK-OV-3 ovarian it was 81.3%; in the experiment with OVCAR-3 ovarian it was 110%. The growth in the experiment with HS 578T breast was 108%; with NCI/ADR-RES ovarian, -34.7% (active); in the experiment on T-47D breast, 92%; with MDA-MB-435 melanoma, 103%; with SW-620 colon, 99.1%; with MCF7 breast it was 101%. The growth with HCT-116 colon was 106%; with KM12 colon it was 99.9%.

Consider `Nc1ccc(S(=O)(=O)Nc2ncccn2)cc1`, for which the growth in the experiment with RPMI-8226 leukemia is 112%; in the experiment on OVCAR-8 ovarian, 102%; with OVCAR-4 ovarian, 112%; in the experiment on SK-OV-3 ovarian it was 116%; with IGROV1 ovarian, 116%; in the experiment on OVCAR-3 ovarian, 115%. In addition, the growth in the experiment on HS 578T breast is 133%; with BT-549 breast, 119%; in the experiment on MDA-MB-435 melanoma it was 108%; in the experiment on SW-620 colon, 105%; in the experiment with MCF7 breast, 101%; with HCT-116 colon, 113%. The growth is 104% in the experiment with HCC-2998 colon and 108% in the experiment on KM12 colon.

On to `Fc1ccc(-c2nnc(-c3c(-c4ccc(F)cc4)nc4ncccn34)o2)cc1`, for which the growth is 92.5% in the experiment on RPMI-8226 leukemia; 87.3% in the experiment on OVCAR-5 ovarian; 106% in the experiment on OVCAR-4 ovarian; 112% in the experiment on SK-OV-3 ovarian; 106% in the experiment on IGROV1 ovarian; 110% in the experiment with OVCAR-3 ovarian. Further, the growth is 115% in the experiment with HS 578T breast; 97.3% in the experiment on NCI/ADR-RES ovarian; 95.4% in the experiment with T-47D breast; 99.9% with BT-549 breast; 97% in the experiment with MDA-MB-435 melanoma; 108% in the experiment with SW-620 colon. Moreover, the growth is 92.4% in the experiment with MCF7 breast, 94.5% in the experiment on HCT-116 colon, 111% in the experiment with HCC-2998 colon and 103% in the experiment with KM12 colon.

Consider `COc1ccc(-c2cc(C(=O)Nc3nc4cc(C)c(C)cc4s3)nc3cc(-c4ccccc4)nn23)cc1OC`, for which the growth with RPMI-8226 leukemia was 88%; in the experiment with OVCAR-5 ovarian, 111%; with OVCAR-4 ovarian it was 106%; in the experiment with SK-OV-3 ovarian, 105%; in the experiment on IGROV1 ovarian it was 122%; in the experiment on OVCAR-3 ovarian, 138%. Also, the growth in the experiment on HS 578T breast is 111%; in the experiment on NCI/ADR-RES ovarian, 102%; in the experiment on T-47D breast it was 103%; in the experiment with BT-549 breast, 122%; with MDA-MB-435 melanoma, 96.8%; in the experiment on SW-620 colon it was 47.3%. The growth in the experiment on MCF7 breast was 99%; with HCT-116 colon, 108%; in the experiment on HCC-2998 colon, 99.7%; in the experiment on KM12 colon it was 112%.

On to `CCOc1ccccc1C(=O)OCC(=O)Nc1cccc(S(=O)(=O)N(C)C)c1`, for which the growth is 85.8% in the experiment with RPMI-8226 leukemia; 94.9% in the experiment on OVCAR-5 ovarian; 95.2% in the experiment on OVCAR-4 ovarian; 129% in the experiment with SK-OV-3 ovarian; 98.5% in the experiment on IGROV1 ovarian; 126% with OVCAR-3 ovarian. Moreover, the growth is 95.3% in the experiment with HS 578T breast; 96.8% in the experiment on NCI/ADR-RES ovarian; 66.5% in the experiment with T-47D breast; 96.2% in the experiment on MDA-MB-435 melanoma; 97% in the experiment with SW-620 colon; 96.1% in the experiment with HCT-116 colon. Besides, the growth is 98.9% with HCC-2998 colon and 104% with KM12 colon.

In the case of `NC(N)=NN=c1c(=O)c2ccccc2c1=O`, the growth in the experiment on RPMI-8226 leukemia is 60.1%; with OVCAR-5 ovarian, 98.9%; in the experiment on OVCAR-4 ovarian, 103%; with SK-OV-3 ovarian it was 98.1%; in the experiment with IGROV1 ovarian it was 102%; in the experiment with OVCAR-3 ovarian, 80.6%. In addition, the growth in the experiment on HS 578T breast is 109%; in the experiment on NCI/ADR-RES ovarian, 91.7%; in the experiment on T-47D breast, 116%; with BT-549 breast it was 92.3%; in the experiment with MDA-MB-435 melanoma it was 12.7%; in the experiment on SW-620 colon it was -67% (active). Besides, the values for the growth with HCT-116 colon, in the experiment with HCC-2998 colon and in the experiment with KM12 colon were -37.8% (active), 112% and 73.8%, respectively.
